This is an account of results in PubChem BioAssay AID1650 (Southern Research Specialized Biocontainment Screening …, 2009).

Entries with a potency or affinity are not part of this list. Calls of active or inactive are those of the source. How the calls were made is not given here.

A short description of the assay: host cell cytotoxicity of antiviral hits, dose response, cytotoxicity control for West Nile virus antiviral project, secondary assay (AID 1650). The following applies: Mammalian host cell viability, cytotoxicity counter-screen; series mostly up to 20 µM; viability: at the top concentration.
With `CN(C)CCN(CC1CCCN(Cc2ccccc2F)C1)C(=O)Cc1ccc(F)c(F)c1` (centres undefined), the “viability” value is 89.5% (inactive).

On to `CCN(CC)c1nc2c(C)cccn2c(=O)c1C=C1C(=O)NC(=O)NC1=O`, for which the “viability” value is 93.5% (inactive).

Consider `O=C(N/N=C/c1c(O)n(CCc2ccccc2)c(=O)[nH]c1=O)c1ccccc1O`, for which the “viability” value is 95.3% (inactive).

Regarding `CC(C)c1oc(=O)cc2c1[C@@H](O)[C@H]1OC(=O)[C@@]3(C)C[C@@H](O)[C@@H](O)[C@@]2(C)C13` (some centres undefined), the “viability” value was 92.9% [at 10 µM] (inactive).

For `O=C1/C(=C\c2ccccc2)C2OCC=C3CN4CCC56c7ccccc7N1C5C2C3CC46` (centres undefined), the “viability” value was 78.2% (inactive).

Take `CC(C)c1oc(=O)cc2c1[C@@H](O)[C@H]1OC(=O)[C@@]3(C)CC[C@@H](O)[C@@]2(C)C13` (some centres undefined): the “viability” value was 86.6% [at 10 µM] (inactive).

For `c1ccc2c(c1)Sc1ccccc1N2CC1CN2CCC1CC2` (centres undefined), the “viability” value is 87% [at 10 µM] (inactive).

As for `Cc1ccc2c(c1)[C@@H]1CN(C)CC[C@@H]1N2C(=O)Nc1cccc(C(F)(F)F)c1`, the “viability” value is 81.5% [at 10 µM] (inactive).

Regarding `O=c1c2ccccc2nc(/C=C/c2ccccc2O)n1-c1ccccc1O`, the “viability” value is 75.6% (inactive).
